# For some assays here: Potency and affinity values are given separately.
# Tests used:
# Set-up in all cases: scale not given: direction of the effect not stated beside the values
# [1] = biological target: Protein translocase subunit SecA (Escherichia coli (strain K12)) (UniProt P10408); assay: Assay to Identify E. coli SecA ATPase Inhibitors; format: functional; conditions: 30 µM
# [2] = biological target: T1, Ubiquitin-activating enzyme e1, putative (Leishmania donovani (strain BPK282A1)) (UniProt E9BSI1); assay: Leishmania donovani Ubiquitin Activating Enzyme (LdE1); format: functional; conditions: 30 µM
# T1 sequence (whole entry): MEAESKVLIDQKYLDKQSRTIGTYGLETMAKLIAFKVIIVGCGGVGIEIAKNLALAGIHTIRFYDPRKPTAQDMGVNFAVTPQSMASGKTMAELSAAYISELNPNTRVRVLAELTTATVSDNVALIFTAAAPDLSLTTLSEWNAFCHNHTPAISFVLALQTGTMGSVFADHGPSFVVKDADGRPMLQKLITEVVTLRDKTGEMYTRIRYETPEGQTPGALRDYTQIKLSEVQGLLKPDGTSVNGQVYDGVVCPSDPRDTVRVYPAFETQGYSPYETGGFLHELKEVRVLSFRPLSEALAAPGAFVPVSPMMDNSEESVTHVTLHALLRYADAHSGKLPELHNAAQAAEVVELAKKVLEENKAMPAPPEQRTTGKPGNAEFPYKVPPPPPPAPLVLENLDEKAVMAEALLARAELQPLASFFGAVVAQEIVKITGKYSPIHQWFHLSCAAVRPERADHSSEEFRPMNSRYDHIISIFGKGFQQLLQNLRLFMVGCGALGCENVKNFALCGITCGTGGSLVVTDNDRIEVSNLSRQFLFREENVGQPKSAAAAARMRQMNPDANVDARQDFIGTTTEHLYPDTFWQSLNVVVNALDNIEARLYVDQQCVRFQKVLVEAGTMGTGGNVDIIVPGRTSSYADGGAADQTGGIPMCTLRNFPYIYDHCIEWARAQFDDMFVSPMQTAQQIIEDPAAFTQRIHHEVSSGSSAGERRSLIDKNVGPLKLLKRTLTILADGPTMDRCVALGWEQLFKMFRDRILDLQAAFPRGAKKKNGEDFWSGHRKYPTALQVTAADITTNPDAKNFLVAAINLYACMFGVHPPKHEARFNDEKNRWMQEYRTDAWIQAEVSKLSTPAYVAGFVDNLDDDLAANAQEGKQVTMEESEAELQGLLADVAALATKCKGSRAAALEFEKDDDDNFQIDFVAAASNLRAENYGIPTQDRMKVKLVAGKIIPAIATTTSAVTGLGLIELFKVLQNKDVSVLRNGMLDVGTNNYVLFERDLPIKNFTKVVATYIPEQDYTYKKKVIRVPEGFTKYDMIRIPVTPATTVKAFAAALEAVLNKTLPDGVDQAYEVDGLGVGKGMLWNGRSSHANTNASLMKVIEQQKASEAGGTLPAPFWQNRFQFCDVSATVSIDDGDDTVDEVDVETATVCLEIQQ
# [3] = biological target: AMP-activated protein kinase, AMPK (Homo sapiens) (UniProt P54646+O43741+P54619+Q9UGJ0+Q9Y478+Q13131+Q9UGI9); assay: AMP-dependent Kinase enzyme assay. An in vitro enzyme assay that detects ADP turnover that is directly proportional to AMPK activity. This uses naive AMPK that is activated during the assay with MK-8722; format: functional; conditions: 30 µM
# [4] = biological target: Sialic acid-binding Ig-like lectin 9 (Homo sapiens) (UniProt Q9Y336); assay: Hs-Siglec9 ALPHAscreen SOP 20170721; conditions: 10 µM
# Trypanosoma cruzi = assay: Trypanosoma cruzi phosphomannomutase and mannose-1-phosphate guanylyltransferase assay; format: functional; conditions: 10 µM
# [5] = biological target: T2, Arginase-2, mitochondrial (Homo sapiens) (UniProt P78540); assay: in vitro enzyme assay to detect the production of urea directly proportional to the activity of Arginase II; format: functional; conditions: 33.3 µM; note: in the data most compounds retested in dose-response had high values
# T2 sequence (whole entry): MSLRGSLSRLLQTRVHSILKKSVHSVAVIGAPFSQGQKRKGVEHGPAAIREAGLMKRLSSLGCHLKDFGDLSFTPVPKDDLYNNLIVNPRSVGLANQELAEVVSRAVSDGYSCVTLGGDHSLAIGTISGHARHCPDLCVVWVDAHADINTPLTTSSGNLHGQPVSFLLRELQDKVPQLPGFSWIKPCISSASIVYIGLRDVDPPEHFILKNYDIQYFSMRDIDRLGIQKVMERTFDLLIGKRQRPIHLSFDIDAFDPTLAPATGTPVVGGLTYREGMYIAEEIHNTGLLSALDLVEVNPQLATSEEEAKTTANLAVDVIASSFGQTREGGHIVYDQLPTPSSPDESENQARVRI
# [6] = biological target: T3, Proteasome subunit beta (Trypanosoma cruzi) (UniProt O96673); assay: Trypanosoma cruzi proteasome chymotrypsin-like activity (TcProtChymo) assay.; note: in the data most compounds retested in dose-response had high values; format: functional; conditions: 9.37 µM
# T3 sequence (whole entry): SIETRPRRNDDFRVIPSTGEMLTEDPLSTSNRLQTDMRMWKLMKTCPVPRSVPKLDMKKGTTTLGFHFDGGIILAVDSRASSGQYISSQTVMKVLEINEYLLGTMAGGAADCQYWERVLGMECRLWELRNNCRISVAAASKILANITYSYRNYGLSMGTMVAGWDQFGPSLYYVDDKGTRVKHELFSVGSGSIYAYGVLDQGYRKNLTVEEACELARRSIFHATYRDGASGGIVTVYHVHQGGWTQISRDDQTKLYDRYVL
# Homo sapiens = species: Homo sapiens; assay: To identify inhibition of the IFN signalling (Jak-Stat) pathway via expression of an eGFP reporter gene under the control of an IFN-stimulated response element (ISRE) containing MxA promoter.; format: functional; conditions: 30 µM
# [7] = biological target: T4, Tyrosyl-tRNA synthetase, putative (Trypanosoma cruzi (strain CL Brener)) (UniProt Q4DSP6); assay: Trypanosoma cruzi tyrosyl tRNA synthetase (TcYRS) _High Tyrosine SOP; format: functional; conditions: 30 µM; note: in the data most compounds retested in dose-response had high values
# T4 sequence (whole entry): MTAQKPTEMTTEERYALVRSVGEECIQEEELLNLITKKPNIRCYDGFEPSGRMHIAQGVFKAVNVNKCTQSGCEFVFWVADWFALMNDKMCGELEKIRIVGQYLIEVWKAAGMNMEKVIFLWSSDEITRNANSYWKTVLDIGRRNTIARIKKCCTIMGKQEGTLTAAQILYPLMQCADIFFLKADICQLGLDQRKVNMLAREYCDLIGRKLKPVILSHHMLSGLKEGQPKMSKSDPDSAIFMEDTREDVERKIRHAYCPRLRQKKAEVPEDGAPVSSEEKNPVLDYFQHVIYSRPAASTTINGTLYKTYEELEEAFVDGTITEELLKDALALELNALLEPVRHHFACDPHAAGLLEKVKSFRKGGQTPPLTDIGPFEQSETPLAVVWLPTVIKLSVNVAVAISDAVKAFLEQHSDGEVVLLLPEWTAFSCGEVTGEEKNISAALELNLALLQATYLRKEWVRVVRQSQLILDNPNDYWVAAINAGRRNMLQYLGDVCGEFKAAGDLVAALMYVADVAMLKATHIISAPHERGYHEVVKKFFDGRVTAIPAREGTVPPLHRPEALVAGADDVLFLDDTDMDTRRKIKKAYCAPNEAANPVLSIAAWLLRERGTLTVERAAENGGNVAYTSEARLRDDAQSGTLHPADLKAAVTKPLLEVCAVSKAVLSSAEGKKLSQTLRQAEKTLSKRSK
# [8] = biological target: T4, Tyrosyl-tRNA synthetase, putative (Trypanosoma cruzi (strain CL Brener)); assay: Trypanosoma cruzi tyrosyl tRNA synthetase (TcYRS) SOP; format: functional; conditions: 30 µM
# [9] = biological target: Chromo domain-containing protein 1 (Saccharomyces cerevisiae (strain ATCC 204508 / S288c) (Baker's yeast)) (UniProt P32657); assay: ScCHD-1 Enzyme Inhibition Assay; format: functional; conditions: 30 µM; note: in the data most compounds retested in dose-response had high values
# Chromo domain-containing protein 1 (Saccharomyces cerevisiae (strain ATCC 204508 / S288c) (Baker's yeast)), sequence (P32657 whole entry, the tested form may be a part): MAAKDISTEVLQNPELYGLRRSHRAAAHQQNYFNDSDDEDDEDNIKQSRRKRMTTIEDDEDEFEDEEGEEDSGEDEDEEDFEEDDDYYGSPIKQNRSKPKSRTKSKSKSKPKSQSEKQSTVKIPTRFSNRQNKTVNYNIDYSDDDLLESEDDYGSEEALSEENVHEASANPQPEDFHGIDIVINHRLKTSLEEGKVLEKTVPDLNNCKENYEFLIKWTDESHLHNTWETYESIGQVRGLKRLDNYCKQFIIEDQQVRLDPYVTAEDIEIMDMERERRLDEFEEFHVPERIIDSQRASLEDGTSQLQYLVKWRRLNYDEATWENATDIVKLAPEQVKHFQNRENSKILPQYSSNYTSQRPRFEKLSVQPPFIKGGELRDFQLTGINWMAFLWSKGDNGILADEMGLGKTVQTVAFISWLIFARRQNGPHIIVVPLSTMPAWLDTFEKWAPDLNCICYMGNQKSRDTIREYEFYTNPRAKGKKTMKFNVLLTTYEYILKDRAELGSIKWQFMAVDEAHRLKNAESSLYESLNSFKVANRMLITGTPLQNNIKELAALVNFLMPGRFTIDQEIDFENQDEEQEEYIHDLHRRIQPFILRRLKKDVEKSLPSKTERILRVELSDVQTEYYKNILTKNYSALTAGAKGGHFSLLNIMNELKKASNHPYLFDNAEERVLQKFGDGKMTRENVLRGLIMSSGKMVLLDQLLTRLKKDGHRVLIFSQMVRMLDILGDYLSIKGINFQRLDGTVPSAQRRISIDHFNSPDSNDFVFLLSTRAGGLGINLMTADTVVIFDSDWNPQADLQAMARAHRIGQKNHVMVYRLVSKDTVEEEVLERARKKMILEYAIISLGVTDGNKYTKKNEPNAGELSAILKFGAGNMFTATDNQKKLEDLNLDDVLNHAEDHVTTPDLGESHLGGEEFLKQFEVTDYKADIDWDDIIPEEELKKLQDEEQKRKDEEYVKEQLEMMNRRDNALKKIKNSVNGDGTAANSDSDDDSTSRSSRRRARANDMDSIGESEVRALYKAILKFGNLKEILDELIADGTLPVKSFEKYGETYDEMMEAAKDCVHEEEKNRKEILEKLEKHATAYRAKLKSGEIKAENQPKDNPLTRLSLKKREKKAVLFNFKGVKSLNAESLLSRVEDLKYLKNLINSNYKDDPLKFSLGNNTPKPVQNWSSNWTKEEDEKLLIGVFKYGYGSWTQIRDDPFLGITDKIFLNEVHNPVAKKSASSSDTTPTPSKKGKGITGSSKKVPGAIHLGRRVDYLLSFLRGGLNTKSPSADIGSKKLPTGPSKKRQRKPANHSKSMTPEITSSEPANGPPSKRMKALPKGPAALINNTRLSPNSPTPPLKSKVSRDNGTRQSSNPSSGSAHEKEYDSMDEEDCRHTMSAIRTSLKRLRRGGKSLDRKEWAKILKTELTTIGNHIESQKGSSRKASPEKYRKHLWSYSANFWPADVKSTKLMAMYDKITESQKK
# Sialic acid-binding Ig-like lectin 9 (Homo sapiens), sequence (Q9Y336 whole entry): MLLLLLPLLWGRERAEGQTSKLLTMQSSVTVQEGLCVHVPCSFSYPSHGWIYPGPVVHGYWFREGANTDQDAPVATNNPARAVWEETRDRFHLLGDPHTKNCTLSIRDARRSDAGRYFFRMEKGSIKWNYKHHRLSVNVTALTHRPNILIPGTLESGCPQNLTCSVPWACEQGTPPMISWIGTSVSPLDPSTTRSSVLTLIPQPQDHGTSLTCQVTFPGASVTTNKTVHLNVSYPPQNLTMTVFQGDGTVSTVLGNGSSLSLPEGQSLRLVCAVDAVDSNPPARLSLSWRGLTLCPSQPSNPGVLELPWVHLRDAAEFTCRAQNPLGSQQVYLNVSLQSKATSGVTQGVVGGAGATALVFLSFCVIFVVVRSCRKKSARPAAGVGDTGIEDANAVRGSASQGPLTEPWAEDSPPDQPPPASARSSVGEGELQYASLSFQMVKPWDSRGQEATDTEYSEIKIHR
# Protein translocase subunit SecA (Escherichia coli (strain K12)), sequence (P10408 whole entry): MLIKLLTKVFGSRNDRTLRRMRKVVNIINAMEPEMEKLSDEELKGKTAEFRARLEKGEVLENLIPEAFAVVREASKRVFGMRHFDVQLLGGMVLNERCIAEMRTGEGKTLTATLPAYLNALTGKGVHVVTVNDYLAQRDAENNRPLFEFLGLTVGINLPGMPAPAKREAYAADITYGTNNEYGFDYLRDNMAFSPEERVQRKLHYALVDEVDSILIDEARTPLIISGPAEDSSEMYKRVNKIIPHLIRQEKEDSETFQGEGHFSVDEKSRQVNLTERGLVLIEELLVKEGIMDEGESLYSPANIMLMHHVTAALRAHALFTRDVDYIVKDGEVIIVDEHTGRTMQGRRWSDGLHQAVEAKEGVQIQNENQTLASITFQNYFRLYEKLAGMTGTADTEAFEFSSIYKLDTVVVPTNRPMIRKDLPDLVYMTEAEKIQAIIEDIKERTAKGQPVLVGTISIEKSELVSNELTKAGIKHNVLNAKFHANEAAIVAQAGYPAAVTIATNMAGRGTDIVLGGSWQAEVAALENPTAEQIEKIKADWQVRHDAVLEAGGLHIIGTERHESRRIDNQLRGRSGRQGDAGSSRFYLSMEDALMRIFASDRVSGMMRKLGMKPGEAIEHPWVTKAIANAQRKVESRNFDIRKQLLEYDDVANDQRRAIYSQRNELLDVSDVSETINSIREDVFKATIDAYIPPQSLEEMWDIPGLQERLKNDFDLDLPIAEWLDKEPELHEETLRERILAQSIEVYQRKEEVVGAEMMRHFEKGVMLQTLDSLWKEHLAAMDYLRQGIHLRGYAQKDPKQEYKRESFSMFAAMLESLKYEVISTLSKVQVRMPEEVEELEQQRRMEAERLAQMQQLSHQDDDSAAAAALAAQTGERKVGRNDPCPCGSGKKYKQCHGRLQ
SMILES,Percent Effect [1] [%],Percent Effect [2] [%],Percent Effect [3] [%],Percent Effect [4] [%],Percent Effect (Trypanosoma cruzi) [%],Percent Effect [5] [%],Percent Effect [6] [%],Percent Effect (Homo sapiens) [%],Percent Effect [7] [%],Percent Effect [8] [%],Percent Effect [9] [%]
O=C(NC[C@@H]1CCCN1)c1cc(COc2cccc(C(F)(F)F)c2)[nH]n1,-1.63,9.72,-0.951,10.3,2.62,21.6,6.32,-13.9,4.21,7.69,-1.17
Cc1cnn(CCNCc2ccc(C#N)cc2F)c1,-5.04,10.8,-4.08,8.42,-2.51,0.554,5.75,7.34,6.93,13.4,-0.768
O=C(NCC1CC1)[C@H]1C[C@H]2OCC[C@H]2N(Cc2ccoc2)C1,-0.0445,21.6,4.14,-14,1.86,6.69,6.09,32.6,3.24,15.4,-0.46
CCCN(CC(=O)NC)C(=O)c1ccc(-c2ccsc2)nc1C,-1.19,6.94,-2.8,10.6,4.76,36.2,17.9,12.1,7.37,17.9,91
CN(c1ccncn1)C1CC2(CCN(C(=O)c3cccs3)C2)C1 (stereo unspecified),-5.11,1.35,1.54,8.09,2.96,-2.09,1.09,11.6,-6.45,-6.49,-17.8
O=C(Cn1cc(I)cn1)Nc1cccnc1,-7.8,0,2.58,6.82,1.85,-10.7,16.4,4.4,3.19,7.79,-7.88
CN(Cc1cnn(C)c1)C(=O)NCc1nnc2n1CCC2,-4.33,10.1,2.17,6.31,4.06,1.52,-0.901,3.9,5.42,8.86,-6.73
Cc1c(C)n(Cc2ccccn2)c2nc3c(c(N)c12)CCCC3,-3.58,-1.33,15.5,6.91,-3.73,-8.98,12.8,-6.48,2.12,5.13,-5.09
Cc1noc(Cl)c1CCC(=O)N1CCC(CC(N)=O)CC1,-6.39,18.4,-6.93,6.68,6.63,-3.96,13.6,10.4,4.43,18.5,-7.5
Cc1ccc(NC(=O)Cn2cc(I)cn2)cc1,-4.63,-4.17,-12.3,3.22,-2.82,-1.32,6.32,28.2,-4.21,-7.69,3.77
N#CCSCCCN1CCN(C(=O)c2ccc(Cl)cc2)CC1,-6.76,-8.22,6.65,-5.18,-3.37,-25.9,-2.83,4.5,-2.08,-3.7,7.74
CC(C)c1nccn1C1CCCN(C(=O)c2ccnc(N(C)C)c2)C1 (stereo unspecified),-2.97,-7.79,-1.67,-1.25,0.0979,1.47,10.6,18.4,1.91,-11.8,-18.1
NC(=O)COc1cccc(C(=O)N2CCCC(n3ccnc3)C2)c1 (stereo unspecified),-0.383,0,-5.3,11.8,6.41,0.554,-4.67,-2.06,1.98,11,2.43
CCc1nc(C2CCCN2CC(=O)Nc2sc(C)c(C)c2C)no1 (stereo unspecified),-2.85,-5.2,3.9,11.2,1.69,-1.42,-8.11,11.2,13.6,14.6,-1.21
Cc1cc(C(=O)NCc2cccnc2OC(C)C)no1,-2.03,8.11,-0.722,4.58,-5.19,4.41,3.42,27.8,6.4,13.6,-0.257
CC(C)COCc1cncc2c1CCN(Cc1cnn(C)c1)C2,-5.06,7.79,2.31,5.43,-0.688,-29,4.16,-12.6,7.53,11.1,133
